# Pf growth 48h – inhibits P. falciparum growth in the first generation, 48 h; P. falciparum luciferase growth in erythrocytes, 48 h; Potency, µM (series often up to 28.7 µM), inactives show top-dose activity change, negative = inhibition, hits mostly inhibitors; actives 5.9% (n = 310,000); note: potency is the fitted concentration of half-maximal effect; % is set by controls: 0 for no effect and ±100 for the full control effect
#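 Cell-based growth assay: transgenic P. falciparum expressing firefly luciferase, cultured in red cells within RPMI 1640 containing 0.5% w/v Albumax, 24 mM bicarbonate and gentamycin. A drop in luciferase activity indicates inhibition.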
# NS1 function inh – inhibitors of influenza NS1 protein function. Potency, µM (series often up to 46.1 µM), for the others: at the highest dose activity, positive = more growth. actives 0.4% (n = 270,000). AID 2326; calls by dose curve; note: potency is the fitted concentration of half-maximal effect; actives are rising curves; nearly all actives have a fitted effect of over 50% in size
#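 In this qHTS, NS1 from influenza A is expressed in budding yeast, where it slows growth. Cells are switched from glucose to 2% galactose medium (pH 6.0, -URA), treated with compound, and growth recovery is read at OD600.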
# Sm TGR inh – S. mansoni TGR enzyme inhibition | AID 485364 | Potency, µM (series often up to 114 µM), without a hit: at the highest dose activity change, negative = inhibition, hits mostly inhibitors | actives 3% (n = 360,000) | purified TGR, DTNB reduction, TNB absorbance 405 nm | Q962Y6; note: potency is the fitted concentration of half-maximal effect; % is set by controls: 0 for no effect and ±100 for the full control effect; nearly all actives have a fitted effect of over 60% in size
#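 TGR 20 nM + NADPH 100 uM (dispensed conc.), cpd preinc 15 min RT; start with NADPH (500 uM addition) then DTNB (15 mM addition). Kinetic TNB absorbance, 405 nm filter. Four-parameter Hill fit across titration.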
# Shiga toxin inh – inhibitors of Shiga toxin in Vero cells | Vero cells, Shiga toxin protein synthesis inhibition reporter | inhibition, % at 38.7 µM | actives 9.2% (n = 290,000) | AID 2315; in the data active = inhibition mostly above about 28%, no sharp cut-off; inactive = mostly below about 43%; note: 0% is about no effect
# CHX counter – affects cycloheximide protein synthesis inhibition readout, counter-screen; cell reporter, cycloheximide protein synthesis inhibition counterscreen; max response, %; actives 12% (n = 300,000); AID 2314; in the data active = max response mostly above about 13%, no sharp cut-off; inactive = mostly below about 14%; note: read at 38.3 µM for the half of the compounds with a filed dose; 0% is about no effect
# Pf growth 96h – P. falciparum growth inhibition at 96 hours; P. falciparum luciferase reporter growth, 96 h; Potency, µM (top dose mostly 28.7 µM), without a hit: top-dose activity change, negative = inhibition, hits mostly inhibitors; actives 6.9% (n = 320,000); note: potency is the fitted concentration of half-maximal effect; % is set by controls: 0 for no effect and ±100 for the full control effect
#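 Infected RBCs, 2% Hct / 0.05% parasitemia final; luciferase-reporter P. falciparum; cpd 96 h, 37 C, 5% CO2; luciferase detection reagent; luminescence.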
# Numbers without * were called inactive; ? = inconclusive; / = not tested or not shown; [ ] = remark or other dose. Compounds with a hit are over-represented: about 21% of the library has one in this group of screens. Unless noted, calls come from the whole dose curve; as a rule, active = well fitted curve in the direction sought with a large enough effect; inconclusive = small, poorly fitted or top-dose-only effect, or another doubt; inactive = no such curve, though single readings can be large; an effect the other way counts as inactive or inconclusive.
SMILES,Pf growth 48h,NS1 function inh,Sm TGR inh,Shiga toxin inh,CHX counter,Pf growth 96h
C#CCOCCOCCOCCNc1nc(N2CCN(C(=O)[C@H](CCC(=O)O)n3cc(C(N)[C@H](C)CC)nn3)CC2)nc(N2CCN(C(=O)[C@H](Cc3ccc(O)cc3)n3cc(C(N)[C@H](C)CC)nn3)CC2)n1 (stereo not given in full),0%,6%,50µM*,-4,-2,7%
Nn1cc(-c2ccccc2)nc1SCC(=O)N1CCN(S(=O)(=O)c2ccc(Cl)cc2)CC1,?,-21%,0%,16,-2,?
CC1=N[C@@](C)(COC(=O)[C@]2(C)N[C@](C)(CO)CO2)COC1=O,/,0%,/,/,/,/
COc1cccc(-c2c(NC(=O)c3ccco3)n(-c3ccc(C)cc3)nc(C)c2=O)c1,-10%,-15%,79µM*,-10,-8,-4%
CCC(=O)c1ccc(OCC(=O)Nc2cccc(S(=O)(=O)N3CCCCCC3)c2)cc1,?,/,1%,/,/,?
CSc1nnc(CCCCCCCCc2nnc(SC)o2)o1,?,3%,5%,-7,-4,13µM*
O=C(c1cc2cc(Cl)ccc2oc1=O)N1CCCC1,-7%,4%,-18%,-4,10,/
COC(=O)N/N=C/c1cn(Cc2ccccc2F)c2ccccc12,-20%,0%,6%,3,11,14%
O=C(Nc1ccccc1C(=O)O)C1=NN=CC1,16%,-2%,3%,18,3,174%
Cc1sc2ncnc(Sc3ccccc3C(=O)Nc3ccc(Br)cc3)c2c1C,9.3µM*,?,0%,51*,29*,6.6µM*
CCc1ccc(NCCC(=O)c2ccc(Cl)cc2)cc1,2%,-4%,?,-6,-1,57%
C[C@@H]1Cc2ccccc2N1NC(=O)c1ccc(Cl)c(S(N)=O)c1 (stereo not given in full),-19%[12.8 µM],/,/,/,/,-26%[12.8 µM]
CN(C)S(=O)(=O)c1ccc(N2CCCC2)c(C(=O)NNC(=O)c2ccccc2)c1,7.4µM*,/,-16%,/,/,?
Cc1cc(S(=O)(=O)N2CCCOC2CNC(=O)C(=O)NCCc2ccco2)ccc1F (stereo not given),-12%,9%,-16%,-5,6,8.3µM*
Cc1ccc2c(c1)N(CC(=O)NCCCN1CCOCC1)C(=O)C(C(C)C)O2 (stereo not given),0%,/,-2%,/,/,24%
O=C(Nc1ccc(Oc2ccccc2)nc1)C1CCCCN1Cc1ccco1 (stereo not given),-14%,-5%,0%,-21,0,83%
CCC(Oc1ccccc1)C(=O)Nc1cc(C)on1 (stereo not given),24%,5%,5%,38*,15*,?
Cc1cc(C)n2nc(C(=O)N/N=C/c3cccs3)nc2n1,6%,-1%,5%,17,8,19%
COc1cc(/C=C/c2ccc3cccc(O)c3n2)cc(Cl)c1OC,-5%[0.00184 µM],-3%,-23%,127*,52*,3.7µM*
CCOc1ccc(C(=O)Nc2ccc(OCc3cc(=O)n4cccc(C)c4n3)cc2)cc1,/,/,-2%,/,/,/
C=C(C)COc1ccc(-c2ncncc2-c2ccccc2OC)c(O)c1,13µM*,1%,4%,1,-2,?
Cc1c(NC(=O)c2cc(-c3cccs3)nc3ccccc23)c(=O)n(-c2ccccc2)n1C,-16%,6%,-2%,-4,2,1%
Cc1ccc(Nc2nnc(SCC(=O)NC3CC3)s2)cc1,?,/,-3%,/,/,?
CC(C)CCn1c(O)c(N=Nc2ccccn2)c2ccccc21,?,-26%,-1%,12,5,?
S=C(c1ccc(-c2ccc(Cl)c(Cl)c2)o1)N1CCOCC1,76%,-5%,45µM*,96*,62*,213%
SMILES,Pf growth 48h,NS1 function inh,Sm TGR inh,Shiga toxin inh,CHX counter,Pf growth 96h
CCN(CC)Cc1c[nH]c2c(C(=O)OC)cccc12,0%,0%,0%,20,20,2.6µM*
COc1ccc(NC(=O)c2onc(C)c2Cl)cc1,124%,-1%,-4%,89*,40*,252%
CC(=O)N1CCN(c2ccccc2NC(=O)c2ccc(-c3cccc([N+](=O)[O-])c3)o2)CC1,?,-1%,?,-5,1,2%
Cc1ccc(CSc2nnc(-c3ccncc3)n2N)cc1,3%,1%,2%,18,8,-14%
CCc1ccccc1Nc1nc2ccccc2c2nncn12,/,/,27%,/,/,/
Clc1ccccc1-c1nnc(-c2ccccc2Cl)o1,?,-18%,7%,68*,32*,?
O=C(COC(=O)c1ccccc1C(=O)c1ccccc1)Nc1cccc([N+](=O)[O-])c1,24%,?,-8%,30*,19*,64%
CCOC(=O)c1c(C)nc2ccccc2c1C,28%,-16%,-2%,15,25*,/
Cc1cnc(C(=O)Nc2ccccc2C(=O)N2CCOCC2)cn1,16%,5%,0%,-9,-3,3.7µM*
O=C(Nc1cc(S(=O)(=O)N2CCOCC2)ccc1N1CCOCC1)C1CCCO1 (stereo not given),4%,-2%,13%,-19,-3,-17%
O=C(N/N=C/C=C\c1ccccc1[N+](=O)[O-])c1cc(-c2ccc3ccccc3c2)n[nH]1,-61%,6%,-25%,25,11*,15%
Cn1c2ccsc2c2cnn(Cc3ccc(F)cc3)c(=O)c21,?,/,2%,/,/,9%
O=C(Cc1cn2ccsc2n1)OCc1ccccc1,20%,-69%,-3%,62*,27*,/
CC(=O)CCC(=O)O,-2%,/,/,/,/,-4%
Cc1ccc(S(=O)(=O)NCc2ccccc2)cc1C(=O)NCC1CCCO1 (stereo not given),-6%,/,1%,/,/,12%
COc1cc(OC)c(NC(=O)Nc2ccc3c(c2)N(C)C(=O)c2ccccc2S3)cc1Cl,/,/,-20%,/,/,/
CN1CCN(C(=O)C2CCC(CNS(=O)(=O)c3cccc4cccnc34)CC2)CC1 (stereo not given),/,3%,-1%,-11,-6,?
Nc1ccc(C(=O)OCC(=O)Nc2ccc3c(c2)OCO3)cc1[N+](=O)[O-],6%,?,-2%,17,20*,4%
Cc1ccc(-c2nc3ccccn3c2Nc2ccc3c(c2)OCO3)o1,/,/,-33%,/,/,/
CCN1CCN(C(c2cccnc2)c2c(NC(=O)c3ccco3)sc(C)c2C)CC1 (stereo not given),4.1µM*,/,20µM*,/,/,4.7µM*
c1ccc2c3nnc4n(c-3nc2c1)CCCS4,-13%,-1%,-13%,54,30*,/
O=C(NCC1COc2ccccc2O1)c1ccc(Br)s1 (stereo not given),39%,-18%,-2%,108*,23*,39%
O=S(=O)(Nc1cc(C(F)(F)F)ccc1N1CCOCC1)c1ccc2ccccc2c1,?,-12%,1%,-22,1,13µM*
CCS(=O)(=O)NCCNc1ccc([N+](=O)[O-])cc1,-2%,-1%,1%,-18,0,12µM*
CN(Cc1cc(Cl)cc(Cl)c1O)Cc1c(O)ccc2ccccc12,/,-16%,/,/,/,/
CCn1nc(C)cc1C(=O)NC1CCCc2c1cnn2-c1ccc(C)c(C)c1 (stereo not given),?,-56%,3%,-26,4,15µM*
COc1cc(-c2nc(-c3cccc(C)c3)no2)cc(OC)c1OC,-17%,-4%,3%,33*,16*,/
COc1ccc(S(=O)(=O)N2CCC(C(=O)NC3CC3)CC2)cc1OC,-22%,22%,-12%,-9,-4,19%
